# This is part of a sample that, as a whole, favours compounds with a hit. Of some 79,000 tested, about 15% had one in any assay. Unmarked numbers belong to inactive results. Activity calls are given as the source filed them. No stated cut-off is given here; in the data, active means growth inhibition above about 70%; inactive means the rest.
# How the values were obtained:
# [1] = NCI Yeast Anticancer Drug Screen. Data for the rad50 strain (AID 155);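 further: 0% = growth of vehicle-only cultures of the same strain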; conditions: S. cerevisiae rad50 strain growth inhibition, active compounds read high; at 50.0 µM unless noted
# How it was run: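 DNA repair mutant yeast, compound exposure, growth read-out; inhibition is taken relative to vehicle.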
# [2] = NCI Yeast Anticancer Drug Screen. Data for the mec2-1 strain (AID 157); conditions: S. cerevisiae mec2-1 strain, active compounds read high; at 50.0 µM unless noted
# How it was run: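 Test agents were screened against the mec2-1 yeast strain, with defined DNA repair or cell cycle alteration. Growth was scored as inhibition against vehicle-only controls.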
# [3] = NCI Yeast Anticancer Drug Screen. Data for the sgs1 mgt1 strain (AID 161);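 further: 0% = growth of cultures given vehicle only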; conditions: S. cerevisiae sgs1 mgt1 strain, active compounds read high; at 50.0 µM unless noted
# How it was run: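 Inhibition of yeast growth, normalised to vehicle-treated controls, is reported for a strain bearing genetic alterations in DNA damage repair.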
# [4] = NCI Yeast Anticancer Drug Screen. Data for the cln2 rad14 strain (AID 165);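 further: 0% = growth equal to vehicle treated cultures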; conditions: S. cerevisiae cln2 rad14 strain, active compounds read high; at 50.0 µM unless noted
# How it was run: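 Growth of compound-exposed yeast (cln2 rad14 genotype) measured and expressed as inhibition relative to vehicle.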
# [5] = NCI Yeast Anticancer Drug Screen. Data for the bub3 strain (AID 167); conditions: S. cerevisiae bub3 mutant strain, active compounds read high; at 50.0 µM unless noted
# How it was run: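 In this screen, a yeast mutant lacking normal mitotic checkpoint function is challenged with compound. Relative growth versus vehicle gives the inhibition value.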
# [6] = NCI Yeast Anticancer Drug Screen. Data for the mlh1 rad18 strain (AID 175); conditions: S. cerevisiae mlh1 rad18 strain growth inhibition, active compounds read high; at 50.0 µM unless noted
# How it was run: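 In this whole-cell yeast screen, a strain with altered DNA damage repair is challenged with compound, and its growth is measured against matched vehicle-treated controls.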
Structure (SMILES),growth inhibition [1],growth inhibition [2],growth inhibition [3],growth inhibition [4],growth inhibition [5],growth inhibition [6]
Cc1ccc(C(C)C)c(Oc2cc(C)ccc2C(C)C)c1,-17.9%,7.1%,-6.8%,-37.8%,-17.5%,-19.8%
CC(C)N(C(=O)c1ccc(C(=O)N(c2ccccc2)C(C)C)cc1)c1ccccc1,-40.5%,-7.45%,-1.25%,36%,-3.45%,14.4%
Cn1c(=O)[nH]c(=O)c2nc(-c3ccccc3)cnc21,-11.9%,12.3%,2.55%,-13.6%,-2.7%,-0.65%
CCSc1[nH]c(Nc2nc(-c3ccccc3)n(-c3ccccc3)n2)c(C(N)=O)c1C(N)=O,-16.9%,1.35%,7.8%,-5.85%,-9.75%,7%
CCOC(=O)C(C)(c1[nH]c2ccccc2c1C)c1[nH]c2ccccc2c1C,-0.55%,-6.2%,-14.2%,-1.4%,-14.6%,-5.7%
CCN(CC)c1nc(Cl)nc(Nc2ccc3cc(-c4ccccc4)c(=O)oc3c2)n1,-9.15%,-24.9%,-8.1%,8.05%,-12.7%,-7.25%
N#C/C(=C\c1cccc2ccccc12)c1ccc(Cl)cc1,-11.8%,-12.9%,-6.65%,-13.7%,-2.6%,-1.85%
O=[N+]([O-])c1cccc(C2=NN(c3ccccc3)C3c4cc(Br)ccc4OCC23)c1 (stereo not drawn),-10.8%,-18.4%,-17.6%,2.45%,10.2%,-31.7%
CCCCCCCCCCCCCC(=O)OCCC(C)C,-5.85%,0.25%,7.25%,-18.9%,3.4%,-7.3%
COC(=O)c1ccccc1CC1Cc2ccc3c(c2C1=O)CCCC3 (stereo not drawn),-1.35%,-65.7%,-13.3%,5.4%,17.8%,3.3%
CC(/C=C/C(=O)c1sc(-n2nc(-c3ccccc3)cc2-c2ccccc2)nc1C)=C\c1ccccc1,21.9%,5.25%,25.9%,8.85%,44.8%,20.7%
Cc1ccc(NC(=O)C2CCCCC2)cc1,5.85%,3.3%,-6.6%,10.6%,-6.25%,-1.6%
Cc1cccc(C2=N/C(=C\c3ccc(N(C)C)cc3)C(=O)O2)c1,20.2%,6%,7.7%,18.2%,3.05%,-6.1%
CC(=O)c1ccc(N=CC2CCCCC2=O)cc1 (stereo not drawn),-8.35%,2.7%,17.1%,-30.1%,-2.9%,-13.9%
Cc1cc(C)c(-c2noc(-c3ccc(Cl)cc3)c2C2=NCCN2)c(C)c1,29.9%,18.3%,18.1%,38.6%,17.7%,8.45%
CCc1ccc2c(-c3ccccc3)c3c(-c4ccccc4)c4ccccc4c(-c4ccccc4)c3c(-c3ccccc3)c2c1,16.6%,7.3%,-5.8%,-28.4%,-8.15%,23.4%
O=C(Nc1ccccc1)c1cc(S(=O)(=O)Nc2n[nH]c(=O)[nH]2)c(SSc2cc(Cl)c(C(=O)Nc3ccccc3)cc2S(=O)(=O)Nc2n[nH]c(=O)[nH]2)cc1Cl,18.8%,22.7%,-8.5%,-6.35%,-2.25%,25.4%
S=c1[nH]nc2scnn12,-2.85%,3.55%,4.25%,-45.5%,7.4%,-9.3%
CCCCCCCCCCCCN1CCCC(O)C1 (stereo not drawn),66.8%,60.8%,74.4% (active),56.4%,70.6% (active),78.1% (active)

Structure (SMILES),growth inhibition [1],growth inhibition [2],growth inhibition [3],growth inhibition [4],growth inhibition [5],growth inhibition [6]
N#CC(C#N)=C1SC(=Nc2ccccc2)C(=Nc2ccccc2)N1c1ccccc1,11.6%,6.05%,19.2%,7.1%,21.6%,16.4%
C/C(=N/NC(N)=O)C1CCc2ccccc2C1 (stereo not drawn),43%,-6.9%,3.2%,1.95%,7.8%,22.9%
Cc1cc[n+]2cc(-c3ccc(/C=N/N=C(N)N)cc3)n(C)c2c1,22.9%,33.9%,18.7%,28.9%,-8.75%,29.9%
CC(=O)OCCc1cc2ccccc2oc1=O,-9.05%,23.9%,-16.8%,8.6%,12.2%,9.25%
O=C(O)COc1ccc(C2CCc3ccccc32)cc1 (stereo not drawn),19.7%,7.3%,-3.85%,16%,8.25%,0.7%
C=CCOC(=O)COc1ccc(Cl)cc1,-0.95%,-8.1%,-12.3%,-2.15%,-7.75%,0.55%
Nc1ncnc2c1ccn2COCCO,-8.25%,1.55%,4.7%,-43.9%,-12.5%,-3.9%
COC(=O)[C@H](Cc1c[nH]c2ccccc12)NC(=O)OCC1OC(n2cc(C)c(=O)[nH]c2=O)CC1N=[N+]=[N-] (stereo partly drawn),-0.35%,-20.4%,-3.5%,9.3%,-13.6%,-79.5%
CC(C)(C)c1cc2c(O)c3cccc4c(=O)c5cccc6c5-c(c34)c2c(c1)c6=O,33.9%,15.1%,-26.8%,7.2%,4.8%,-11.2%
Nc1nc(Cl)c(N)c(NCC2(CO)CC(Cc3ccccc3)C2)n1 (stereo not drawn),26.4%,-35.4%,18.9%,7.6%,31%,15.1%
CC(=O)OCC(OC(C)=O)C(OC(C)=O)C(OC(C)=O)C(OC(C)=O)C(=O)NC1CCc2ccccc2C1 (stereo not drawn),24.8%,2.6%,13.6%,30.4%,0.25%,21.9%
O=C(O)c1cccc(C(=O)O)c1Sc1ccccc1,1.9%,1.9%,5.75%,11.3%,-0.1%,12.1%
CCN1c2ccccc2CC(CCCN(C)C)(C(N)=O)c2ccccc21 (stereo not drawn),3.8%,12.3%,18.2%,9.45%,-1.85%,-8.25%
CCOC(=O)CNC(=O)SCc1ccccc1,-12.4%,-6.2%,-5.95%,-8.1%,-11.3%,1.45%
CCN1CCCC(C(=O)O)(c2ccccc2)CC1 (stereo not drawn),1.75%,-11.1%,-6.2%,-39%,-1.15%,2%
COc1ccc(OC)c(/C=N\NC(=O)N/N=C/c2cc(OC)ccc2OC)c1,-9.4%,-20.6%,11.3%,-2.05%,22.8%,-3.9%
O=C(c1cccc(C(=O)N2CCOCC2)n1)N1CCOCC1,-9.95%,17.1%,-3.5%,-19.4%,5.15%,7.15%
CC12C=CC(=O)C(O)C1CC=CC2 (stereo not drawn),12.6%,14.3%,4.3%,6.05%,11.4%,8.95%
CCOC(=O)C(=CNC(=S)N=Nc1c(O)[nH]c2ccccc12)C(=O)OCC,-58.4%,-69.2%,-45%,2.85%,-36.9%,-25.8%
